PubChem BioAssay (Tox21)
Inconclusive results are not listed. A call without a number means that no potency is given here. Calls of active or inactive are those of the source. Calls come from the whole dose curve.

Target: Thyrotropin receptor (Homo sapiens) (UniProt P16473)
Assay: qHTS assay to identify small molecule antagonists of the thyroid stimulating hormone receptor (TSHR) signaling pathway (AID 1259385); note: nearly all actives have a fitted effect of over 20% in size
Details: TSHR-HEK293 cAMP HTRF, TSH-stimulated antagonist mode; series mostly up to 92.4 µM
Method in brief: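 Antagonist mode: compound-treated TSHR-expressing HEK293 cells were stimulated with 1.5 ng/mL TSH (final) in presence of Ro20-1724 for 30 min at RT. HTRF cAMP detection after 1 h; each compound tested at 15 concentrations, triplicate.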

Chain of Thyrotropin receptor (Homo sapiens) (P16473 whole entry, looked up): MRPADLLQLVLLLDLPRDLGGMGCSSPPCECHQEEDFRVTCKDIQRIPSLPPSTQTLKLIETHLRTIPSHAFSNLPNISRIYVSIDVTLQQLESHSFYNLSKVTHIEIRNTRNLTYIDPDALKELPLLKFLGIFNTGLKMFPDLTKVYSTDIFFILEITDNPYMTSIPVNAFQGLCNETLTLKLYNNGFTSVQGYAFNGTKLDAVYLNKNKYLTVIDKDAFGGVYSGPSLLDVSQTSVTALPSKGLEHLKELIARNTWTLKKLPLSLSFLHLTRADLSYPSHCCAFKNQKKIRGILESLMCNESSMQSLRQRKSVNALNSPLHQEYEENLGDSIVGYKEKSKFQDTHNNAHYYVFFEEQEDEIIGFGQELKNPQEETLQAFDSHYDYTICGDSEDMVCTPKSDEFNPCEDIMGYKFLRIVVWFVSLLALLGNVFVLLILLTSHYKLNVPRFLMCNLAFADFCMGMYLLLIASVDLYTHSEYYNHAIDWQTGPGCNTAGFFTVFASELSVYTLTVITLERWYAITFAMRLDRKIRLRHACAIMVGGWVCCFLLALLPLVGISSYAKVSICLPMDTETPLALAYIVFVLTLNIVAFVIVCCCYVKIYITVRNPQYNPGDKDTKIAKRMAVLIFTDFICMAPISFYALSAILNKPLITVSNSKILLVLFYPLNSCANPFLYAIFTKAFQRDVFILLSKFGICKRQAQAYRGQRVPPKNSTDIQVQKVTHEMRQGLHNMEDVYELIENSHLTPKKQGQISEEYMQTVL

Row | SMILES | Potency | activity change, negative = inhibition
1 | O=P(Cl)(Cl)Cl | inactive | 
2 | O=c1[nH]c(Cl)c(Cl)cc1Cl | inactive | 
3 | CCN(CC)C(=S)S | inactive | 
4 | Clc1c(Cl)c(Cl)c(Cl)c(Cl)c1Cl |  | 2.16% [at 8.39 µM] (inactive)
5 | CCCCCCCc1ccc(O)cc1 | inactive | 
6 | CCNS(=O)(=O)C(F)(F)C(F)(F)C(F)(F)C(F)(F)C(F)(F)C(F)(F)C(F)(F)C(F)(F)F | inactive | 
7 | Cc1c([N+](=O)[O-])c(C)c([N+](=O)[O-])c(C(C)(C)C)c1[N+](=O)[O-] | inactive | 
8 | CN1CCc2cc(Cl)c(O)cc2[C@H]2c3ccccc3CC[C@@H]21 | inactive | 
9 | ClC1=C(Cl)[C@]2(Cl)[C@@H]3[C@H]4C[C@H]([C@@H]5O[C@H]45)[C@@H]3[C@@]1(Cl)C2(Cl)Cl | inactive | 
10 | c1ccc2c(c1)cc1ccc3cccc4ccc2c1c34 | inactive | 
11 | CSC(C)(C)/C=N/O | inactive | 
